Laboratory results as given in PubChem BioAssay (NCI).
The panel holds about 83,000 compounds, 20% with a hit somewhere; the sample as a whole holds those more often.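 Single-concentration screen, 48 h exposure, 96-well plates. Endpoint: percent growth. Below 10 = active.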 Activity calls are given as the source filed them.

What was measured:
Assay in all cases: NCI-60 one-dose screen, 48 h (100 = growth as untreated, 0 = no growth, -100 = all killed)
Details in all cases: 10 µM
[1] = tested on: NCI-H23 lung
[2] = tested on: NCI-H226 lung
[3] = tested on: NCI-H322M lung
[4] = tested on: HOP-62 NSCLC
[5] = tested on: NCI-H460 lung
[6] = tested on: HOP-92 NSCLC
[7] = tested on: NCI-H522 lung
[8] = tested on: A549/ATCC NSCLC
[9] = tested on: 786-0 renal
[10] = tested on: COLO 205 colon
[11] = tested on: DU-145 prostate
[12] = tested on: K-562 leukemia
[13] = tested on: MALME-3M melanoma
[14] = tested on: MDA-MB-231 breast
[15] = tested on: RXF 393 renal
[16] = tested on: SF-268 CNS
[17] = tested on: SF-295 CNS
[18] = tested on: SF-539 CNS
[19] = tested on: UACC-257 melanoma
[20] = tested on: M14 melanoma

Measured: growth

COc1ccc(OC)c(/C=N/NC(=O)c2ccc3nc(-c4ccc(Cl)cc4)[nH]c3c2)c1
active: [15] 3.46%
inactive: [1] 66.1% | [2] 64.3% | [3] 71.1% | [4] 81.6% | [5] 82.5% | [6] 63.4% | [7] 59.1% | [8] 91.2% | [9] 73.4% | [10] 81.7% | [11] 48% | [12] 47.1% | [13] 81.6% | [14] 10.3% | [16] 57% | [17] 48.1% | [18] 54.7% | [19] 114% | [20] 69.1%

CCN1CCN(Cc2ccc(NC(=O)c3cccc(-n4cc(-c5ccc(NC(C)=O)nc5)nn4)c3)cc2C(F)(F)F)CC1
inactive: [1] 93% | [2] 99.9% | [3] 125% | [4] 121% | [5] 100% | [6] 72.6% | [7] 74.7% | [8] 96.4% | [9] 58.5% | [10] 57.3% | [11] 104% | [13] 53.1% | [14] 75.8% | [15] 102% | [16] 123% | [17] 93.1% | [18] 73.1% | [19] 87% | [20] 78.3%
active: [12] -28.4%

O=C(O)CCCCCCCCCCN1C(=O)/C(=C/c2cnc(-c3ccc(Cl)cc3)s2)SC1=S
active: [3] 5.41% | [5] 4.44% | [6] -40.9% | [7] -16% | [8] -19.6% | [17] 8.83%
inactive: [1] 11.8% | [2] 34.8% | [4] 36.3% | [9] 28.1% | [10] 139% | [11] 13.2% | [12] 22.1% | [13] 80.6% | [14] 48.9% | [15] 77.4% | [16] 49.4% | [18] 36.4% | [19] 87.6% | [20] 16.5%

CS(=O)(=O)Nc1ccc(-c2ccc3c(c2)ncn3-c2ccc(NC(=O)Nc3ccc(Br)cc3)cc2)cc1
inactive: [3] 15.3% | [6] 26.8% | [8] 12.1% | [11] 29.8% | [14] 13.6% | [16] 26.4%
active: [1] 3.9% | [2] 9.71% | [4] -3.22% | [5] 2.98% | [7] -23.4% | [9] -13.6% | [10] -27.9% | [12] 4.89% | [13] -20.2% | [15] -16.8% | [17] -38.3% | [18] -34.5% | [19] -16.9% | [20] 4.32%

Cc1cc(C)cc(Oc2cccc(-c3c(C)nnn3C3CCN(CCN(C)C)CC3)n2)c1
inactive: [1] 34.5% | [3] 40% | [4] 42.5% | [5] 51.1% | [8] 30.3% | [9] 22.3% | [11] 55.8% | [12] 13.6% | [14] 36.9% | [16] 52.2% | [17] 32.9% | [18] 34.2%
active: [2] 5.11% | [6] -9.61% | [7] -15.7% | [10] -74% | [13] -40.5% | [15] -6.82% | [19] -31.7% | [20] 7.14%

COC(=O)CC1CC1C1Cc2c(nc(N(C)S(C)(=O)=O)nc2C(C)C)-c2ccc(F)cc21 (stereo not given)
inactive: [1] 69.1% | [2] 78.8% | [3] 96.8% | [4] 109% | [5] 94.6% | [6] 84% | [7] 55.6% | [8] 92.3% | [9] 86% | [10] 90.8% | [11] 92.7% | [12] 34.3% | [13] 112% | [14] 69.3% | [15] 79.8% | [16] 93.8% | [17] 72.4% | [18] 96% | [19] 83.8% | [20] 70.4%

COc1cc2c(cc1OC)/C(=C\c1sc(Nc3ccc(O)cc3)nc1O)C(C(=O)O)=N2
inactive: [1] 47% | [2] 63.7% | [3] 53.8% | [4] 39.2% | [5] 18.2% | [6] 36.4% | [8] 56.4% | [9] 29.1% | [12] 11.2% | [13] 12.8% | [14] 29.8% | [15] 25% | [16] 54.2% | [17] 11.9% | [19] 48.8%
active: [7] -18.3% | [10] -30.7% | [11] 6.39% | [18] -20.2% | [20] 4.93%

O=C(CN1CCN(c2ncnc3c2cnn3-c2ccccc2)CC1)Nc1nncs1
inactive: [2] 43.9% | [3] 84.8% | [12] 10.6% | [14] 29.7% | [19] 54.3%
active: [1] -55.1% | [4] -52.7% | [5] -22.1% | [6] -70.9% | [7] -79.3% | [8] -32.5% | [9] -80.9% | [10] -50.2% | [11] -96.1% | [13] -67.3% | [15] -71.3% | [16] -34.4% | [17] -31.4% | [18] -88.2% | [20] 4.82%

COc1cc(NC(=O)c2cc(-c3ccc(F)cc3F)ccc2O)cc(OC)c1OC
inactive: [1] 26.2% | [2] 50.9% | [3] 38.4% | [4] 24% | [5] 22.5% | [8] 37.1% | [9] 54% | [10] 116% | [11] 34.3% | [12] 14% | [13] 17.4% | [14] 47.5% | [15] 75.9% | [16] 25.9% | [17] 65.5% | [18] 50.8% | [19] 55.3% | [20] 55.8%
active: [6] -11.8% | [7] 7.09%

Nc1nnc(-c2c[nH]c3ncccc23)c(-c2c[nH]c3ccc(Br)cc23)n1
inactive: [1] 57.1% | [2] 63.6% | [3] 60.5% | [4] 49.4% | [5] 27.2% | [6] 54.8% | [7] 47.9% | [8] 58.9% | [9] 40% | [10] 66.9% | [11] 62.4% | [12] 32.9% | [13] 46.8% | [14] 41.6% | [15] 45.4% | [16] 51.8% | [17] 41.9% | [18] 37.2% | [19] 82.1% | [20] 50.3%

COc1ccc(CCN2C(=O)/C(=C/c3csc(C#N)n3)SC2=S)cc1OC
inactive: [1] 38.5% | [2] 100% | [3] 101% | [4] 111% | [5] 98.4% | [8] 95% | [9] 21.1% | [14] 95.7% | [16] 99.4% | [17] 98.7% | [19] 13.4%
active: [6] -5.19% | [7] -66.7% | [10] -27.5% | [11] -10.9% | [12] 1.08% | [13] 2.58% | [15] -1.04% | [18] -1.47% | [20] 2.13%

O=C(c1ccc(Cl)cc1)C1[C@H](c2ccc(Br)cc2)[C@@H](c2ccccc2)NC12C(=O)Nc1ccccc12 (stereo not given in full)
inactive: [3] 19.9% | [8] 15% | [11] 12.4% | [16] 12.1% | [20] 29.4%
active: [1] -35.9% | [2] -72.4% | [4] -18.9% | [5] -33.8% | [6] -18% | [7] -4.55% | [9] -4.41% | [10] -88.9% | [12] -15.7% | [13] -35.9% | [14] -60.1% | [15] -59.8% | [17] -54.5% | [18] -57.7% | [19] -2.88%

CO[C@@H]1CSS[C@H]1Cn1nc(-c2ccc(Oc3ccccc3)cc2)c2c(N)ncnc21
active: [12] 8.2% | [20] -64.2%
inactive: [1] 63.5% | [2] 24.7% | [3] 76.4% | [4] 111% | [5] 77.4% | [6] 57.9% | [7] 17.3% | [8] 45.7% | [9] 55.3% | [10] 61.8% | [11] 73.5% | [13] 63.4% | [14] 72.6% | [15] 35.5% | [16] 70% | [17] 43.1% | [18] 50% | [19] 40.8%

O=c1oc2ccc(-c3ccc(F)cc3F)cc2c(=O)n1-c1ccc(F)c(Cl)c1
inactive: [11] 12.6% | [20] 12.8%
active: [1] -49.8% | [2] -24.8% | [3] -1.73% | [4] -25.9% | [5] -0.567% | [6] -22% | [7] -17.7% | [8] 8.87% | [9] 7.54% | [10] 7.64% | [12] 3.74% | [13] -29.1% | [14] -27.6% | [15] -19.7% | [16] 2.31% | [17] -80.3% | [18] -5.14% | [19] -15.9%

C/C(=C\CSc1ccccc1C(=O)O)CCCC(C)CCCC(C)CCCC(C)C (stereo not given)
inactive: [1] 35.5% | [2] 77.5% | [3] 65.8% | [4] 57.6% | [5] 39.6% | [6] 71.4% | [7] 23.3% | [8] 41.3% | [9] 67.3% | [10] 87.8% | [11] 67.1% | [12] 36.2% | [13] 86.4% | [14] 75.9% | [15] 87.8% | [16] 51.5% | [17] 40.6% | [18] 61.1% | [19] 80.7% | [20] 60%
